{"source": "ChEMBL document CHEMBL4513216", "about": "“Probing the Open Global Health Chemical Diversity Library for Multistage-Active Starting Points for Next-Generation Antimalarials” (ACS Infect Dis, 2020)", "note": "Among all 69,000 compounds or so, about 8,600 (12%) showed an effect of 50% or more. The entries come from a sample that favours strong results as a whole."}
{"test_system": "Plasmodium berghei", "test": "Screen against P. berghei liver stage (PbLuc), transformed with Luciferase, at 10uM", "type": "functional, HepG2", "details": "tested at 10 uM", "units": {"INHIBITION": "%"}}
{"compound": "O=C(NCCN1CCCS1(=O)=O)c1scnc1Cl", "INHIBITION": 40.2}
{"compound": "COCc1nc2cc(NCc3sc(C)nc3C)ccc2o1", "INHIBITION": 65.4}
{"compound": "Cc1csc(C(=O)N2CC[C@H](Oc3cccnc3C)[C@@H](O)CC2)c1", "INHIBITION": 57.5}
{"compound": "COc1cc(N2CCN(Cc3ccc(C)o3)C(CCO)C2)nc(N)n1", "note": "(stereo not drawn)", "INHIBITION": 35.2}
{"compound": "COCCCNc1c(-c2ccc(C)cc2)c(=O)c1=O", "INHIBITION": 35.1}
{"compound": "c1cc(-c2ccc3c(c2)CCC32CCN(c3nncs3)CC2)co1", "INHIBITION": 24.9}
{"compound": "Cc1ccc(-c2cc(N)c(=O)n(CC(=O)NC3CCCC3)n2)s1", "INHIBITION": 6.32}
{"compound": "COc1ccc(-c2cc(CNc3ncnc4c3CCNCC4)no2)cc1", "INHIBITION": 94.1}
{"compound": "CCn1ccc(NC(=O)CCc2c(C)nn(C)c2C)n1", "INHIBITION": 38.7}
{"compound": "CS(=O)(=O)CCN1CCc2c(ncn2C2CC2)C1", "INHIBITION": -2.43}
{"compound": "Cc1noc(CC2CCN(C(=O)C(c3ccccc3C)N(C)C)CC2)n1", "note": "(stereo not drawn)", "INHIBITION": -21.1}
{"compound": "CCn1ncc2c1CCCC2NCc1ccc(OC)c(F)c1", "note": "(stereo not drawn)", "INHIBITION": 21.5}
{"compound": "CN(C)CC(O)Cn1cc(NCc2ccc(Br)cc2)cn1", "note": "(stereo not drawn)", "INHIBITION": 33.1}
{"compound": "COc1c(C)cnc(CN2CCCC2c2noc(C3CC3)n2)c1C", "note": "(stereo not drawn)", "INHIBITION": 21.3}
{"compound": "O=C(c1cc[nH]n1)N1CCC(F)(F)C2(CCN(c3ccccn3)C2)C1", "note": "(stereo not drawn)", "INHIBITION": 37.8}
{"compound": "Cc1nn(C)c(C)c1CNC(=O)CCn1ncc2c(Cl)cccc21", "INHIBITION": 49.9}
{"compound": "CCNc1cc2c(nn1)CCN(C(=O)CC1CCCC1)C2", "INHIBITION": 17.4}
{"compound": "O=C1CCCC2=Nc3nonc3NC(c3cccc(F)c3F)C12", "note": "(stereo not drawn)", "INHIBITION": 4.66}
{"compound": "CC(CN1CCOC1=O)NC(=O)c1ccccc1Oc1ccccc1", "note": "(stereo not drawn)", "INHIBITION": 18.4}
{"compound": "Cc1cc(C)n(CC(C)NCc2nc(-c3cccnc3)no2)n1", "note": "(stereo not drawn)", "INHIBITION": 45.9}
{"compound": "CC(C)N1CCCCC1CCn1cnc2cc(C(F)(F)F)ccc2c1=O", "note": "(stereo not drawn)", "INHIBITION": 47.9}
{"compound": "CN(C[C@@H]1CCC[C@@H]2CN(c3ncccn3)C[C@@H]21)C1CC1", "INHIBITION": 38.3}
{"compound": "CCC(C)(C)n1nnnc1C(c1cccs1)N1CCc2ccccc2C1", "note": "(stereo not drawn)", "INHIBITION": 51.4}
{"compound": "CN(C)[C@H]1CCCCN(C(=O)c2cccc(N3CCS(=O)(=O)CC3)c2)C1", "INHIBITION": 30.9}
{"compound": "COc1ccc(C[C@H]2CN(c3nnc(C)s3)CC[C@H]2OC)cc1", "INHIBITION": 61.9}
{"compound": "Cc1cccc(N2CCc3ncc(CNS(C)(=O)=O)n3CC2)n1", "INHIBITION": 22.4}
{"compound": "COCC(=O)NCc1cc(=O)n2c(n1)CN(CC1CC1)CCC2", "INHIBITION": 26.7}
{"compound": "CN(Cc1ccc([S+](C)[O-])cc1)c1ccc(C(F)(F)F)cn1", "note": "(stereo not drawn)", "INHIBITION": 52.2}
{"compound": "FC(F)(F)COc1cccc(-c2nc3c([nH]2)CCNC3)c1", "INHIBITION": 36.6}
{"compound": "O=C(c1ccc(F)cc1F)N1C[C@@H]2CC[C@H]1CN(Cc1ccccc1)C2", "INHIBITION": 41.5}
{"compound": "Cc1cnc(CN(C)C(=O)C23CNCC2CNC3)[nH]1", "note": "(stereo not drawn)", "INHIBITION": 58.4}
{"compound": "Cc1n[nH]c(C)c1NC(=O)c1cccc(OCC(F)(F)F)n1", "INHIBITION": -14.9}
{"compound": "CC(CNC(=O)Nc1cn[nH]c1)N1CCCC1", "note": "(stereo not drawn)", "INHIBITION": -21.9}
{"compound": "COc1ccc(Cl)cc1CS(=O)(=O)Cc1nc(C2CC2)no1", "INHIBITION": -3.96}
{"compound": "CCc1nc(CN(C)CC(=O)NC(C)C)cs1", "INHIBITION": 14.8}
{"compound": "Cc1ccc2c(c1)C1(CC(=O)Nc3[nH]ncc31)C(=O)N2C", "note": "(stereo not drawn)", "INHIBITION": 21.5}
{"compound": "Cc1noc(C)c1CN1C[C@H]2CC[C@@H](C1)N(Cc1cc(F)cc(F)c1)C2", "INHIBITION": 0.818}
{"compound": "COCCNC(=O)[C@H]1C[C@@H]2CCN(c3ccccc3)C[C@H]2O1", "INHIBITION": 10.5}
{"compound": "Cc1nc(CN2CCCC(Nc3ncnc4ccsc34)C2)no1", "note": "(stereo not drawn)", "INHIBITION": 79.1}
{"compound": "c1cc(CN2CCC(c3ccc4c(c3)OCO4)CC2)ccn1", "INHIBITION": 12.515}
{"compound": "c1ccc2ncc(CC3CCNC3)cc2c1", "note": "(stereo not drawn)", "INHIBITION": 35}
{"compound": "COCCCNc1c(-c2ccccc2)c(=O)c1=O", "INHIBITION": 25.3}
{"compound": "Clc1ccc(-c2ccc(C3CNCCO3)nc2)cc1", "note": "(stereo not drawn)", "INHIBITION": 94.6}
{"compound": "CN(Cc1ccncc1)C1COC2(CCN(Cc3cccs3)CC2)C1", "note": "(stereo not drawn)", "INHIBITION": 4.57}
{"compound": "CO[C@H]1CCN(Cc2ccccn2)[C@@H]2CN(Cc3ccco3)C[C@H]12", "INHIBITION": -11.1}
{"compound": "Cc1cc(CNc2ccccc2Cl)no1", "INHIBITION": -38.9}
{"compound": "COc1ccc(C[C@H]2CN(C3CCOCC3)CC[C@@H]2OCC2CC2)cc1", "INHIBITION": 29.7}
{"compound": "O=C(NCC1CCCO1)c1ccc(S(=O)(=O)NCCc2cn[nH]c2)cc1", "note": "(stereo not drawn)", "INHIBITION": -17.5}
{"compound": "COc1ccccc1N1CCC(NCc2c(C)noc2C)C1", "note": "(stereo not drawn)", "INHIBITION": 1.94}
{"compound": "Cc1nc(C)c(C)c(N2CCC3(CCOC3)C2)n1", "note": "(stereo not drawn)", "INHIBITION": -129}
{"compound": "COc1ccc(S(=O)(=O)N2CCC[C@@H]3CN(C(=O)C4CC4)C[C@@H]32)cc1F", "INHIBITION": 40.75}
{"compound": "CCN(CC)c1ncc2c(c1C(=O)O)CCN(C1CCOC1)C2", "note": "(stereo not drawn)", "INHIBITION": 15.7}
{"compound": "COc1ccccc1CCN[C@@H]1c2ccccc2C2(CCNCC2)[C@H]1O", "INHIBITION": 88}
